In PubChem BioAssay (NCI):
Compounds without any hit were thinned out: in the full panel of roughly 83,000, 20% have a hit.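 How to read the values: 0–100, growth inhibition (40 = 60% inhibited); 0, no net growth; -100 to 0, cell death (-40 = 40% of starting cells died; -100 = all dead).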 Activity calls are given as the source filed them. Rule for the calls: active = growth percent below 10; inactive = the rest.

Legend:
Experiment in all cases: NCI-60 one-dose screen, 48 h (100 = growth as untreated, 0 = no growth, -100 = all killed)
Settings in all cases: 10 µM
SR leukemia = tested on: SR leukemia
RPMI-8226 leukemia = tested on: RPMI-8226 leukemia
OVCAR-8 ovarian = tested on: OVCAR-8 ovarian
OVCAR-5 ovarian = tested on: OVCAR-5 ovarian
OVCAR-4 ovarian = tested on: OVCAR-4 ovarian
IGROV1 ovarian = tested on: IGROV1 ovarian
OVCAR-3 ovarian = tested on: OVCAR-3 ovarian
HS 578T breast = tested on: HS 578T breast
NCI/ADR-RES ovarian = tested on: NCI/ADR-RES ovarian
SK-OV-3 ovarian = tested on: SK-OV-3 ovarian

Measured: growth

COc1ccc(C(=O)/C=C/c2cc(F)cc(C(F)(F)F)c2)cc1S(N)(=O)=O
active: SR leukemia 3.04% | RPMI-8226 leukemia 2.99% | OVCAR-8 ovarian -44.1% | OVCAR-5 ovarian -59.9% | OVCAR-4 ovarian -98% | IGROV1 ovarian -53.6% | OVCAR-3 ovarian -95.3% | HS 578T breast -25.7% | NCI/ADR-RES ovarian 5.77%

Cc1ccc2nc3c(nc2c1)c1cc(I)ccc1n3CCN(C)C
inactive: SR leukemia 10.8% | RPMI-8226 leukemia 22% | OVCAR-8 ovarian 23.6% | OVCAR-5 ovarian 31.9% | OVCAR-4 ovarian 27.2% | IGROV1 ovarian 13.9% | OVCAR-3 ovarian 40.8% | HS 578T breast 23.9% | NCI/ADR-RES ovarian 12.5%

O=C(Nc1ccc(Cl)c(C(F)(F)F)c1)c1cncc(C#Cc2cnc3ccc(N4CCOCC4)nn23)c1
inactive: OVCAR-5 ovarian 19.4% | OVCAR-4 ovarian 13.6% | SK-OV-3 ovarian 10.7% | OVCAR-3 ovarian 13.6%
active: SR leukemia 2.44% | OVCAR-8 ovarian 3.66% | IGROV1 ovarian -14.1% | HS 578T breast -25.3% | NCI/ADR-RES ovarian -5.95%

O=C(c1ccc(O)cc1)C1[C@H](c2ccc(Br)cc2)[C@@H](c2ccccc2)NC12C(=O)Nc1ccc(Br)cc12 (some centres not stated)
inactive: OVCAR-8 ovarian 12% | OVCAR-4 ovarian 14.3% | SK-OV-3 ovarian 13.2%
active: RPMI-8226 leukemia 1.12% | OVCAR-5 ovarian -4.82% | IGROV1 ovarian -6.01% | OVCAR-3 ovarian -38.9% | HS 578T breast -6.2% | NCI/ADR-RES ovarian -2.8%

C/C(=N\NC(N)=S)c1ccc(Nc2nc(SC(C)C)nc(-c3ccccc3)c2C#N)cc1
inactive: SR leukemia 79.9% | RPMI-8226 leukemia 72.3% | OVCAR-8 ovarian 30.5% | OVCAR-5 ovarian 75.6% | OVCAR-4 ovarian 57.7% | IGROV1 ovarian 81.3% | OVCAR-3 ovarian 67.3% | HS 578T breast 18.7% | NCI/ADR-RES ovarian 61.6%

CCOc1ccc(/C=N/NC(=O)Cn2nc(Cc3ccccc3)c3onc(C)c3c2=O)cc1
inactive: SR leukemia 78.1% | RPMI-8226 leukemia 76.2% | OVCAR-5 ovarian 60.9% | OVCAR-4 ovarian 10.6% | IGROV1 ovarian 38.5% | OVCAR-3 ovarian 14.7% | NCI/ADR-RES ovarian 16.1%
active: OVCAR-8 ovarian 5.16% | HS 578T breast -12.7%

COc1ccccc1NCc1ccc(CO)n1-c1ccc(C)cc1
inactive: RPMI-8226 leukemia 85.8% | OVCAR-8 ovarian 101% | OVCAR-5 ovarian 111% | OVCAR-4 ovarian 97.7% | SK-OV-3 ovarian 81.5% | IGROV1 ovarian 91.5% | OVCAR-3 ovarian 95.6% | HS 578T breast 98% | NCI/ADR-RES ovarian 95.9%

[2H]C([2H])([2H])Oc1ccc2ncc(C#Cc3cncc(C(=O)Nc4ccc(CN5CCN(C)CC5)c(C(F)(F)F)c4)c3)n2n1
active: SR leukemia -9.99% | OVCAR-8 ovarian -25.7% | OVCAR-5 ovarian -92.9% | OVCAR-4 ovarian -34.6% | SK-OV-3 ovarian -58.4% | IGROV1 ovarian -62.5% | OVCAR-3 ovarian -78.8% | HS 578T breast -47.9% | NCI/ADR-RES ovarian -68%

O=C(Nc1cccc(C(F)(F)F)c1)c1cncc(C#Cc2cnc3cccnn23)c1
inactive: OVCAR-8 ovarian 41% | OVCAR-5 ovarian 56.3% | OVCAR-4 ovarian 64.9% | SK-OV-3 ovarian 83.6% | IGROV1 ovarian 41.6% | OVCAR-3 ovarian 43.7% | HS 578T breast 45.7% | NCI/ADR-RES ovarian 16.6%
active: SR leukemia 9.35%

Cc1noc2c(Cc3ccccc3)nn(CC(=O)N/N=C/c3ccc(F)cc3)c(=O)c12
inactive: SR leukemia 102% | RPMI-8226 leukemia 83.7% | OVCAR-8 ovarian 33.1% | OVCAR-5 ovarian 93.7% | IGROV1 ovarian 70.4% | OVCAR-3 ovarian 44.6% | NCI/ADR-RES ovarian 60.7%
active: OVCAR-4 ovarian 5.18% | HS 578T breast -1.33%

COc1ccc(/C=C/C(=O)c2ccc(NC(=O)CN3C(=O)NC(C)(c4ccccc4)C3=O)cc2)cc1 (configuration not stated)
inactive: SR leukemia 61.6% | OVCAR-8 ovarian 93.3% | OVCAR-5 ovarian 102% | OVCAR-4 ovarian 78.3% | SK-OV-3 ovarian 106% | IGROV1 ovarian 90.3% | OVCAR-3 ovarian 78.2% | HS 578T breast 81.3% | NCI/ADR-RES ovarian 102%

N#Cc1c(Cl)nc(SCc2ccc(F)cc2)nc1-c1ccc(F)cc1
inactive: RPMI-8226 leukemia 91.4% | OVCAR-8 ovarian 89.2% | OVCAR-5 ovarian 95.6% | OVCAR-4 ovarian 95% | SK-OV-3 ovarian 103% | IGROV1 ovarian 109% | OVCAR-3 ovarian 111% | HS 578T breast 95.2% | NCI/ADR-RES ovarian 86.6%

CC(=O)Nc1nc(-c2ccc(N3CCN(C)CC3)c(NS(=O)(=O)c3ccc(C(F)(F)F)cc3)c2)cs1
active: RPMI-8226 leukemia -29.4% | OVCAR-8 ovarian 8.42% | OVCAR-3 ovarian -3.33% | NCI/ADR-RES ovarian -18.2%
inactive: OVCAR-5 ovarian 44.8% | OVCAR-4 ovarian 43.3% | SK-OV-3 ovarian 77% | IGROV1 ovarian 47.5% | HS 578T breast 38.6%

COC1CC(Cn2cc(COc3ccc4ccc(=O)oc4c3)nn2)C(OCc2ccccc2)C(OCc2ccccc2)C1OCc1ccccc1 (configuration not stated)
inactive: RPMI-8226 leukemia 77.7% | OVCAR-8 ovarian 103% | OVCAR-5 ovarian 111% | OVCAR-4 ovarian 93.4% | SK-OV-3 ovarian 91.9% | IGROV1 ovarian 107% | OVCAR-3 ovarian 125% | HS 578T breast 109% | NCI/ADR-RES ovarian 94.3%

Cc1ccc(CSc2nc(Cl)c(C#N)c(-c3ccc(F)cc3)n2)cc1
inactive: RPMI-8226 leukemia 58.5% | OVCAR-8 ovarian 83.8% | OVCAR-5 ovarian 94.1% | OVCAR-4 ovarian 81.6% | SK-OV-3 ovarian 88.3% | IGROV1 ovarian 95.8% | OVCAR-3 ovarian 86.3% | HS 578T breast 86.7% | NCI/ADR-RES ovarian 72.4%

O=C(Nc1cc(Cl)cc(Cl)c1)Nc1cc(Cl)cc(Cl)c1
active: RPMI-8226 leukemia -42.4% | OVCAR-8 ovarian 0.191% | OVCAR-5 ovarian 1.87% | SK-OV-3 ovarian -15.8% | IGROV1 ovarian 7.38% | OVCAR-3 ovarian -31.5% | HS 578T breast -19.3% | NCI/ADR-RES ovarian -24.1%
inactive: OVCAR-4 ovarian 10.8%

CNC(=O)c1cc(-c2ccc(NC(=O)Nc3ccc(C)cc3)cc2)nc2cccnc12
inactive: RPMI-8226 leukemia 88.8% | OVCAR-8 ovarian 97.8% | OVCAR-5 ovarian 105% | OVCAR-4 ovarian 108% | SK-OV-3 ovarian 91.1% | IGROV1 ovarian 92.8% | OVCAR-3 ovarian 105% | HS 578T breast 106% | NCI/ADR-RES ovarian 94.3%

O=C(c1ccc(O)cc1)C1[C@H](c2ccccc2Br)[C@@H](c2ccccc2)NC12C(=O)Nc1ccc(Br)cc12 (some centres not stated)
active: OVCAR-3 ovarian 7.23%
inactive: RPMI-8226 leukemia 24.6% | OVCAR-8 ovarian 48.6% | OVCAR-5 ovarian 64.1% | OVCAR-4 ovarian 51.4% | SK-OV-3 ovarian 65.2% | IGROV1 ovarian 18.4% | HS 578T breast 58.5% | NCI/ADR-RES ovarian 64.9%

CC1(C)CC[C@]2(C(=O)Nc3ccccc3)CC[C@]3(C)C(=CC[C@@H]4[C@@]5(C)CC[C@H](N)C(C)(C)[C@@H]5CC[C@]43C)[C@H]2C1
active: OVCAR-8 ovarian -66.5%
inactive: RPMI-8226 leukemia 19.7% | OVCAR-5 ovarian 84.4% | OVCAR-4 ovarian 76.8% | SK-OV-3 ovarian 96.5% | IGROV1 ovarian 96% | OVCAR-3 ovarian 105% | HS 578T breast 93.2% | NCI/ADR-RES ovarian 66.5%

Cc1ccc(NC(=O)NCn2c(=O)[nH]c3ccccc3c2=O)cc1
inactive: RPMI-8226 leukemia 92.7% | OVCAR-8 ovarian 39.9% | OVCAR-5 ovarian 94.2% | OVCAR-4 ovarian 50.8% | SK-OV-3 ovarian 57.8% | IGROV1 ovarian 76.6% | OVCAR-3 ovarian 87.6% | HS 578T breast 55.3% | NCI/ADR-RES ovarian 70.7%

O=C1Nc2cc(-c3ccc(NC(=O)c4cccs4)cc3)ccc2/C1=C/c1ccc[nH]1
inactive: RPMI-8226 leukemia 52.4% | OVCAR-8 ovarian 63.4% | OVCAR-5 ovarian 89.7% | OVCAR-4 ovarian 50.4% | SK-OV-3 ovarian 108% | IGROV1 ovarian 97.8% | OVCAR-3 ovarian 69.6% | HS 578T breast 73.3% | NCI/ADR-RES ovarian 62.1%

N#Cc1c(-c2ccc(F)cc2)nc(SCc2ccc(F)cc2)nc1N1CCOCC1
inactive: RPMI-8226 leukemia 92.7% | OVCAR-8 ovarian 54.8% | OVCAR-5 ovarian 83.1% | OVCAR-4 ovarian 60.5% | SK-OV-3 ovarian 39.6% | IGROV1 ovarian 90.9% | OVCAR-3 ovarian 75.2% | HS 578T breast 25.7% | NCI/ADR-RES ovarian 63.5%

Cc1cccc2cc(-c3cc(-c4ccccc4)nc(=S)[nH]3)c(Cl)nc12
inactive: RPMI-8226 leukemia 81% | OVCAR-8 ovarian 85.4% | OVCAR-5 ovarian 108% | OVCAR-4 ovarian 99.5% | SK-OV-3 ovarian 116% | IGROV1 ovarian 93.1% | OVCAR-3 ovarian 107% | HS 578T breast 59.4% | NCI/ADR-RES ovarian 56.6%

CC1=C2C(=C[C@@](C)(COCOCCCl)[C@@H]2O)C(=O)[C@](C)(O)C12CC2
inactive: RPMI-8226 leukemia 10.1%
active: OVCAR-8 ovarian -38.4% | OVCAR-5 ovarian -56.6% | OVCAR-4 ovarian -48.6% | SK-OV-3 ovarian -33.7% | IGROV1 ovarian -38.5% | OVCAR-3 ovarian -27.4% | HS 578T breast -15.8% | NCI/ADR-RES ovarian -61.7%

CN1CCN(c2ccc(Nc3nc(N4CCN(S(=O)(=O)c5ccc(F)cc5)CC4)c4sccc4n3)cc2)CC1
active: RPMI-8226 leukemia -24.2% | OVCAR-8 ovarian -85% | OVCAR-5 ovarian -96.8% | OVCAR-4 ovarian -89.3% | SK-OV-3 ovarian -87.2% | IGROV1 ovarian -86.4% | OVCAR-3 ovarian -79% | HS 578T breast -47.7% | NCI/ADR-RES ovarian -83%

C=C(C)[C@@H]1CC[C@]2(C(=O)OC)CC[C@]3(C)[C@H](CC[C@@H]4[C@@]5(C)CC[C@H](N)C(C)(C)[C@@H]5CC[C@]43C)[C@@H]12
active: RPMI-8226 leukemia -30.7% | OVCAR-8 ovarian -77.4% | OVCAR-5 ovarian -100% | OVCAR-4 ovarian -93.1% | SK-OV-3 ovarian -54.8% | IGROV1 ovarian -95.8% | OVCAR-3 ovarian -78.1% | HS 578T breast -59.3% | NCI/ADR-RES ovarian -83%

COc1ccc(C(=O)Nc2ccc(-c3ccc4c(c3)NC(=O)/C4=C\c3ccc[nH]3)cc2)cc1
active: OVCAR-8 ovarian -22.3% | OVCAR-4 ovarian -36.8% | OVCAR-3 ovarian 9.86% | HS 578T breast -0.0796% | NCI/ADR-RES ovarian -42.8%
inactive: RPMI-8226 leukemia 65.5% | OVCAR-5 ovarian 51.8% | SK-OV-3 ovarian 79.2% | IGROV1 ovarian 65.9%

CCN1CCN(c2ccc(NC(=O)Nc3ccc(-c4cc(C(=O)NC)c5ncccc5n4)cc3)cc2C(F)(F)F)CC1
active: RPMI-8226 leukemia -50.3% | OVCAR-8 ovarian -94.1% | OVCAR-5 ovarian -100% | OVCAR-4 ovarian -100% | SK-OV-3 ovarian -88.7% | IGROV1 ovarian -98.2% | OVCAR-3 ovarian -100% | HS 578T breast -51.5% | NCI/ADR-RES ovarian -65.3%
